Hits are enriched below; roughly 21% of the tested compounds scored in any of these assays.
HCV inhibitor: inhibitors of hepatitis C virus infection. Huh7.5.1 HCVcc-Cre infection, luciferase reporter, 44 h. Potency, µM (series often up to 41.8 µM), for inactives: at the highest dose activity change, negative = inhibition, hits mostly inhibitors. hit rate 3.4% among 340,000. AID 651820; also: potency is read from the fitted curve at half-maximal effect; % is scaled to controls: 0 for no effect and ±100 for the full control effect
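Antiviral activity was scored by luciferase reporter output from cells infected with HCVcc-Cre (~0.5 moi) in presence of compound, 44 h infection period, cells seeded 1,000/well 4 h prior.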
Pf growth 96h: P. falciparum growth inhibition at 96 hour, primary screen for plastid delayed-death inhibitors. P. falciparum luciferase reporter growth, 96 h. Potency, µM (highest dose often 28.7 µM), without a hit: at the top dose activity change, negative = inhibition, usual class: inhibitors. hit rate 6.9% among 320,000; also: potency is read from the fitted curve at half-maximal effect; % is scaled to controls: 0 for no effect and ±100 for the full control effect
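Luminescence readout: decreased luciferase signal marks inhibited growth of reporter-expressing P. falciparum in infected red cells (2% hematocrit, 0.05% parasitemia final), exposed to compound two generations (96 h, 37 C, 5% CO2).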
AMA1-RON2 inh: disrupts binding of P. falciparum AMA1 to RON2. AlphaScreen AMA1-biotinylated RON2 peptide binding. Potency, µM (titrated, usually from 58.2 µM), inactives show at the highest dose activity change, negative = inhibition, usual class: inhibitors. hit rate 0.2% among 360,000;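 also: potency is read from the fitted curve at half-maximal effect; 0% = vehicle wells and -100% = peptide control; nearly all actives have a fitted effect of over 45% in size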
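AMA1 (3D7) with his tag at 25 nM final met compounds first, then biotinylated RON2 peptide at 25 nM; detection used donor plus acceptor beads, 10 µg/mL apiece, read by AlphaScreen after 30 min at room temperature.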
Pf growth 48h: inhibits P. falciparum growth in the first generation, 48 h | P. falciparum luciferase growth in erythrocytes, 48 h | Potency, µM (doses to about 28.7 µM), for inactives: at the highest dose activity change, negative = inhibition, actives largely listed as inhibitors | hit rate 5.9% among 310,000 | AID 504832; also: potency is read from the fitted curve at half-maximal effect; % is scaled to controls: 0 for no effect and ±100 for the full control effect
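First compound was added to culture medium, then infected red cells at 0.1% parasitemia and 2% hematocrit (final). After incubation at 37 C under 5% CO2, luciferase detection reagent was dispensed and light output recorded.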
Cycloheximide cs: affects cycloheximide protein synthesis inhibition readout, counter-screen. cell reporter, cycloheximide protein synthesis inhibition counterscreen. max response, %. hit rate 12% among 300,000. AID 2314; in the data active = max response mostly above about 13%, no sharp cut-off; inactive = mostly below about 14%; also: read at 38.3 µM for the half of the compounds with a filed dose; 0% is about no effect
Shiga toxin inh: blocks Shiga toxin action in Vero cells; Vero cells, Shiga toxin protein synthesis inhibition reporter; inhibition, % at 38.7 µM; hit rate 9.2% among 290,000; AID 2315; in the data active = inhibition mostly above about 28%, no sharp cut-off; inactive = mostly below about 43%; also: 0% is about no effect
Starred values were filed as active, the others as inactive; ? = inconclusive; . = not tested or not shown; ! = a repeat was not active; [ ] = remark or other dose. Unless noted, calls follow the shape of the dose curve; as a rule, active = well fitted curve in the direction sought with a large enough effect; inconclusive = small, poorly fitted or top-dose-only effect, or another doubt; inactive = no such curve, though single readings can be large; an effect the other way counts as inactive or inconclusive.

SMILES | HCV inhibitor | Pf growth 96h | AMA1-RON2 inh | Pf growth 48h | Cycloheximide cs | Shiga toxin inh
O=C(CN1C(=O)c2ccc([N+](=O)[O-])cc2C1=O)NCc1ccc(C(=O)O)cc1 | 11% | 14% | -7% | 1% | -5 | .
CC(=O)N1C(=O)C(=C2C=C(C)OC(C)=C2)c2ccccc21 | 10µM* | ? | -16% | -1% | -7 | -19
O=C(Cc1nnc(NC(=O)Nc2ccccc2F)s1)NCc1ccccc1 | 1% | 37% | 13% | 17% | 5 | -15
COc1ccc(N2CCN(C(CNC(=O)c3ccc4c(c3)OCO4)c3cccnc3)CC2)cc1 (centres undefined) | 14% | ? | -9% | -10% | 10 | 10
CN1CCN(C(CNS(=O)(=O)c2ccc([N+](=O)[O-])cc2)c2ccc(F)cc2)CC1 (centres undefined) | ? | 41% | 11% | ? | . | .
O=C(NN=C1CCC(=NNC(=O)c2ccccn2)CC1)c1ccccn1 | 12% | 2% | 49% | 94% | 55* | 51*
COC(=O)C/C=C/[C@@H](C)[C@@H](/C=N/O[C@@H](C)c1cn([C@H](CO)Cc2ccccc2)nn1)NS(=O)(=O)c1ccc(C)cc1 | -10%[8.37 µM] | 12µM* | . | ? | 5 | -5
CCOc1ccc(NC(=O)n2ncc3c(C)cccc32)cc1 | -12% | 1% | 7% | 178% | 30* | 48*
C=CCn1c[n+](CC(=O)c2ccc(Br)s2)c2ccccc21 | -4% | 36% | -13% | ? | -2 | -7
CN1CCN(c2ccc3c(c2)S(=O)(=O)c2ccccc2C3=O)CC1 | 11% | . | 1% | . | . | .
O=C(O)/C=C\C(=O)Nc1ccccc1C#Cc1ccc(Br)cc1 | 4.5µM* | 62% | 1% | 24% | 56* | 89*
O=C(O)C1=CC[C@@H](c2ccc(Cl)cc2)N(S(=O)(=O)c2ccc(Cl)cc2)[C@H]1c1ccccc1 | 15% | ? | 35% | -56% | . | .
CCc1ccc(C2=NNC(=Nc3c(C)n(C)n(-c4ccccc4)c3=O)SC2)cc1 | -18% | 15% | 9% | 14% | 13 | 40
COc1cc(C(=O)Nc2ccc3c(c2)N(C(=O)CN2CCN(C)CC2)c2ccccc2CC3)cc(OC)c1OC | ? | ? | -20% | 13µM* | 2 | -2
CC(C)(C)OC(=O)N(Cc1ccccc1)Cc1cccc(OCc2cccc(NC(=O)C3CC3)c2)c1 | 1.3µM* | . | 8% | . | . | .
CCOc1cc(CNc2ccc3c(c2)CCC3)ccc1O | -10% | 19% | -27% | 12% | 34* | 19
CCC[N+]1(CC#CC(O)(c2ccccc2)C2CCCCC2)CCCCC1 (centres undefined) | -29% | -22% | -3% | 1.7µM* | 1 | -4
C[C@@H]1[C@H](O)C[C@@]23COC(=O)C2=CCCC3[C@@]1(C)CCC1COC(=O)C1 (some centres undefined) | 17% | 0.0026µM* | 8% | 0.0033µM* | . | .
Cc1ccc(C(=O)NCCN2C3=NC[C@@H](Cc4ccccc4)N3C[C@H]2Cc2ccc(O)cc2)cc1Br | -9% | ? | -6% | 9.3µM* | -2 | -16
O=C(/C(=C(\[O-])c1ccccc1)[n+]1ccc2ccccc2c1)c1ccc([N+](=O)[O-])cc1 | -2% | -22% | -19% | 9% | 10 | 9
CCOC(=O)c1ccccc1NC(=O)c1ccc(N(C)S(C)(=O)=O)cc1 | 10µM* | 6% | 9% | -3% | -3 | -3
COc1ccc(COC(=O)N/N=C(\C)CC(=O)Nc2ccc(Cl)cn2)cc1 | -3% | 39% | 24% | 24% | 14 | 17
CCCC(=O)Nc1cccc(-c2nc3ccccc3c(=O)o2)c1 | 7% | 7% | 4% | 19% | -1 | -18
O=C(Cn1sc2ccccc2c1=O)Nc1ccccc1 | . | . | -17% | . | . | .
COc1ccccc1OCCCn1cc(C(=O)c2ccco2)c2ccccc21 | 11µM* | 17%[5.75 µM] | 6% | ? | 35* | 143*
SMILES | HCV inhibitor | Pf growth 96h | AMA1-RON2 inh | Pf growth 48h | Cycloheximide cs | Shiga toxin inh
Cc1ccc(NC(=O)C(=O)C2C(=O)Nc3ccccc32)cc1 (centres undefined) | 6% | 52% | 99% | 104% | 11* | 22
FC(F)(F)C1=NNC(c2ccc3ccccc3c2)=NN1 | . | . | 16% | . | . | .
COc1ccc(C)cc1S(=O)(=O)N(CC(=O)Nc1cccc([N+](=O)[O-])c1)c1ccccc1 | 1% | 12µM* | 12% | ? | 1 | -10
COc1cc2ccc(C=O)cc2cc1OC | . | . | -1% | . | . | .
O=C(O)c1c2c(nc3ccccc13)/C(=C/c1ccc(OC(F)F)cc1)CCC2 | 12% | 7% | -4% | 27% | 23* | 58*
O=C(c1ccc(Cl)cc1)C(CN1CCCCC1)c1ccccc1 (centres undefined) | 16µM* | 0% | 4% | -4%[0.00184 µM] | -2 | -3
COc1cc(CNCCc2ccccc2)cc(Cl)c1OCc1ccccc1 | ? | 150% | -9% | 8.3µM* | -10 | -19
COc1ccc(CCC(=O)NNC(=O)Cn2nc(C)cc2C)cc1 | 1% | 9% | 100% | 5% | -1 | 5
COc1cc(CN2CCNC(=O)C2CC(=O)N(C)CCN2CCOCC2)cc(OC)c1 (centres undefined) | 15% | -12% | 28% | 5% | 0 | -5
CC[C@]12c3[nH]c4cc(-c5ccco5)ccc4c3CCN1C(=O)[C@@H](CC(=O)NC(C)(C)C)C[C@@H]2C(=O)N1CCN(C(=O)C2CC2)CC1 | -23%[8.37 µM] | . | -10% | . | . | .
CCC(=NCc1ccc(Cl)c(Cl)c1)c1nc(-c2ccco2)oc1O | -28% | 12µM* | ? | ? | 23 | 48*
NC(=O)c1nsc(C(=O)N(c2cccc(F)c2)C(C(=O)NCc2ccccc2)c2ccc(O)cc2)c1N (centres undefined) | -28% | ? | 8% | -23% | 6 | 22
O=C(CCCc1nc2ccccc2s1)NCc1ccccc1F | 0% | 3% | -10% | 15% | 13* | 25
CCC(=O)c1ccc(OC)c(OC)c1OCc1ccccc1 | 23% | . | -9% | . | . | .
CC(NC(=O)c1ccc(C#N)cc1)C1CC2CCC1C2 (centres undefined) | 1% | 43% | 12% | 3% | 5 | -10
Cc1ncc(CO)c(/C=N/NC(=O)c2cc3c(s2)CCCC3)c1O | 7.9µM* | ? | -22% | ? | -5 | -2
CC1CN2C(c3ccc([N+](=O)[O-])cc3)=CSC2=N1 (centres undefined) | ? | -23% | -24% | 10% | -3 | .
O=C(CNC1CCCC1)Nc1ccc(N2CCCCCC2)cc1 | -28% | 22% | ? | -25% | 56* | 83*
Cn1c(C(=O)N2CCCCCC2)cc2c(=O)n(C)c3ccccc3c21 | -6% | 120% | -16% | . | 20* | 35
CCOc1cc(-c2noc(-c3cccnc3)n2)ccc1OC | ? | . | -5% | 10% | 1 | -8
Oc1c(Br)cc(Br)cc1C=Nc1ccc2c(c1)OCO2 | -8% | 34% | 3% | -7% | 1 | 23
